Screens (PubChem BioAssay)
AmpC no deterg = blocks E. coli AmpC beta-lactamase in detergent-free assay; Potency, µM (series often up to 57.1 µM), inactives show at the top dose activity change, negative = inhibition, usual class: inhibitors; P00811; 0.52% of 330,000 active; AmpC nitrocefin hydrolysis, absorbance 480 nm, 0.0001% Triton; AID 485341;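 note: plate controls were no compound for no effect and no enzyme for full effect; nearly all actives have a fitted effect of over 20% in size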
Target sequence (P00811 whole entry, looked up): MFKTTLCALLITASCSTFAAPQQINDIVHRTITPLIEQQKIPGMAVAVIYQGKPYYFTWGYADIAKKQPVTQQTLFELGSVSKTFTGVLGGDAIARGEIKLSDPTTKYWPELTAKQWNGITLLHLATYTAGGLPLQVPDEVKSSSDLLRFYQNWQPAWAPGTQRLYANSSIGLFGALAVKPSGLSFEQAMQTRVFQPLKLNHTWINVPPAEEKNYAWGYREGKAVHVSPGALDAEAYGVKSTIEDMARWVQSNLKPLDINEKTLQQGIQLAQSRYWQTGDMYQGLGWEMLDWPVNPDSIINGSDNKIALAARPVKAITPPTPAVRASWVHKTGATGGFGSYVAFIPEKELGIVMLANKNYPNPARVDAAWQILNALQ
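20 mM phosphate pH 7.0 + 0.01% (detergent screen) or 0.0001% Triton X-100; 5.3 nM AmpC reagent; cpd preinc 15 min RT; nitrocefin (800 uM stock) to start; A480 q20 s × 4 min; Activity was normalised to no-enzyme and no-compound control wells.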
AmpC inh detg = AmpC beta-lactamase inhibition with detergent present. Potency, µM (doses to about 114 µM), for the others: at the highest dose activity change, negative = inhibition, most hits filed as inhibitors. 0.041% of 370,000 active. AmpC hydrolysis of nitrocefin, absorbance 480 nm, 0.01% Triton. P00811;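 note: 0% = no-compound wells and -100% = no-enzyme wells; nearly all actives have a fitted effect of over 25% in size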
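20 mM phosphate pH 7.0 + 0.01% (detergent screen) or 0.0001% Triton X-100; 5.3 nM AmpC reagent; cpd preinc 15 min RT; nitrocefin (800 uM stock) to start; A480 q20 s × 4 min; Activity was normalised to no-enzyme and no-compound control wells.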
Pf growth 96h = inhibits malaria parasite growth, 96 h; P. falciparum luciferase reporter growth, 96 h; Potency, µM (highest dose often 28.7 µM), without a hit: at the highest dose activity change, negative = inhibition, usual class: inhibitors; 6.9% of 320,000 active
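Two-generation exposure (96 h) targets delayed-death phenotype. Reporter parasites carrying integrated firefly luciferase, in red cells at 2% hematocrit and 0.05% parasitemia final, kept at 37 C, 5% CO2; luminescence loss indicates inhibition.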
HCV inhibitor = inhibitors of hepatitis C virus infection | Huh7.5.1 HCVcc-Cre infection, luciferase reporter, 44 h | Potency, µM (highest dose often 41.8 µM), without a hit: at the highest dose activity change, negative = inhibition, most hits filed as inhibitors | 3.4% of 340,000 active | AID 651820
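Infectious HCVcc-Cre (~0.5 moi) was added to cells just after compound, with cells seeded 4 h earlier at 1,000 per well. Luciferase activity after 44 h culture reported infection; substrate was incubated 15 min at room temperature before reading.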
AMA1-RON2 inh = inhibitors of Plasmodium falciparum AMA1-RON2 interaction. AlphaScreen AMA1-biotinylated RON2 peptide binding. Potency, µM (highest dose often 58.2 µM), inactives show at the highest dose activity change, negative = inhibition, actives largely listed as inhibitors. 0.2% of 360,000 active. AID 720542;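 note: 0% = vehicle wells and -100% = peptide control; nearly all actives have a fitted effect of over 45% in size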
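AMA1 (3D7) with his tag at 25 nM final met compounds first, then biotinylated RON2 peptide at 25 nM; detection used donor plus acceptor beads, 10 µg/mL apiece, read by AlphaScreen after 30 min at room temperature.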
Pf growth 48h = inhibits P. falciparum growth in the first generation, 48 h; AID 504832; P. falciparum luciferase growth in erythrocytes, 48 h; 5.9% of 310,000 active; Potency, µM (series often up to 28.7 µM), for the others: at the highest dose activity change, negative = inhibition, actives largely listed as inhibitors
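Compounds are pin-transferred into medium, infected erythrocytes (2% hematocrit, 0.1% parasitemia final) are added, and plates sit one parasite generation at 37 C in 5% CO2. Detection reagent is then added and luminescence measured.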
Numbers without * were called inactive; ? = inconclusive; nt = not tested or not shown. In the library only some 11% were active in any assay of this set; here they are far more common. Calls come from the whole dose curve; as a rule, active = well fitted curve in the direction sought with a large enough effect; inconclusive = small, poorly fitted or top-dose-only effect, or another doubt; inactive = no such curve, though single readings can be large; an effect the other way counts as inactive or inconclusive. Unless noted, % is set by controls: 0 for no effect and ±100 for the full control effect; potency is the fitted concentration of half-maximal effect.

SMILES	AmpC no deterg	AmpC inh detg	Pf growth 96h	HCV inhibitor	AMA1-RON2 inh	Pf growth 48h
CC1(C)c2ccccc2N2CCC(=O)NC21/C=C/c1ccco1 (centres undefined)	19%	-15%	10µM*	-9%	-11%	?
COc1ccccc1N1C(=O)C(Cl)=C(N2CCCC2)C1=O	-10%	?	9.3µM*	-7%	0%	23%
CC(=O)NCC1CCN(C(=O)C2CCC(=O)N(CCc3cccc(F)c3)C2)CC1 (centres undefined)	-11%	2%	13µM*	14%	3%	25%
COc1cc(OC)cc(-c2oc(=O)c3cc(OC)c(OC)cc3c2C#CCCO)c1	7%	nt	nt	?	3%	nt
[O-]/C(=C(\C(=S)Nc1cccc2ccccc12)[n+]1ccccc1)c1cccs1	-26%	5%	?	-5%	2%	-15%
CCOC(=O)c1[nH]c2ccccc2c1NC(=O)c1ccccc1OCC	nt	8%	nt	nt	nt	nt
O=C(CSCc1ccc([N+](=O)[O-])cc1)NC1CC1	-25%	-12%	13µM*	10%	-4%	-3%
FC(F)(F)c1nc2ccccc2n2c(-c3ccc(Cl)cc3Cl)nnc12	-15%	?	-7%	4%	32%	5%
CCn1c(=O)c(C(=O)Nc2ncccc2C)c(O)c2ccccc21	24%	-13%	?	10µM*	68%	-12%
COCCn1c(=O)[nH]c(=O)c2cc(C(=O)c3cc(Cl)ccc3O)cnc21	-36%	1%	?	1.8µM*	0%	9.3µM*
COC(=O)c1cc(OC)c(OC)cc1NC(=O)c1ccco1	-2%	-8%	-35%	6.3µM*	-4%	-19%
Cc1cc(S(=O)(=O)NCc2ccccc2)ccc1OCC(=O)NCc1ccccn1	0%	0%	9.3µM*	-9%	-1%	-6%
Cc1ccc(C(=O)N/C(=C\c2ccco2)C(=O)NCCCn2ccnc2)cc1	-20%	-8%	9.3µM*	6%	?	40%
O=C(Nc1cccc(F)c1)c1ccc2c(c1)N(Cc1ccccc1)C(=O)c1ccccc1S2(=O)=O	nt	1%	nt	nt	nt	nt
O=C(CCc1nc2cccnc2n1Cc1cccs1)Nc1cccc(C(F)(F)F)c1	nt	11%	nt	nt	nt	nt
COc1cccc(Nc2cc(C)c3ccccc3n2)c1	-51%	-5%	?	?	-8%	6%
COc1ccc2nc3oc(C(=O)N4CCC(C(N)=O)CC4)cc3cc2c1	-12%	-9%	-61%	9%	-6%	12µM*
O=C(C[n+]1ccc(C(=O)NCc2ccccc2)cc1)c1ccc2c(c1)OCCO2	-8%	-8%	12%	8%	9%	6%
CCc1ccccc1NS(=O)(=O)c1ccc2[nH]cc(C(=O)NC3CCCC3)c(=O)c2c1	-28%	?	-2%	5%	-16%	13µM*
